This is a sample that favours compounds with a hit; in the whole collection about 2.6% have one here.
aDG glyco up – alpha-DG glycosylation activation | AID 624168 | Pro5-aDG cells, alpha-DG glycosylation AlphaScreen (IIH6); 0% Pro5, 100% B10-LARGE cell signal | activation, % at 10 µM | 360,000 tested, 0.22% active;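 active = activation of at least 8% versus controls, or a plate z-score of at least 8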;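 also: Pro5 are CHO cells carrying HIG-tagged alpha-DG that lacks glycosylation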
EBV LMP1 NFkB – inhibitors of Epstein-Barr LMP1-induced NF-kappaB reporter; LMP1-induced NF-kappaB luciferase reporter cells, luminescence; inhibition, % at 12.5 µM; 350,000 tested, 0.69% active; AID 504558; in the data active = inhibition above about 41%;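 also: 0% = neutral control wells and 100% = reference inhibitor control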
TWEAK-Fn14 inh – TWEAK-Fn14 signaling inhibition; TWEAK-stimulated Fn14 reporter cells, luciferase luminescence, 8 h; inhibition, % at 10 µM; 360,000 tested, 2% active; AID 1159606; in the data active = inhibition above about 50%
LGR2 inh – inhibitors of bursicon-induced Drosophila LGR2 receptor cAMP signaling; HEK293 LGR2, CRE-luciferase, bursicon-stimulated, 4 h; inhibition, % at 9.99 µM; 380,000 tested, 0.35% active; AID 720647;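 active = drop in luminescence signal, shown as inhibition above about 50% in the replicate tests, limit read from the data, passing the limit was not always enough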;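 also: agonist challenge used bursicon conditioned medium at about half maximal strength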
TROY NFkB inh – blocks TROY-dependent signaling in reporter cells. inhibition, % at 10 µM. 360,000 tested, 0.98% active. AID 1347056. Q293 LMP1-TROYcd NF-kB luciferase reporter, 4 h;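 active = compounds whose plate-normalised and pattern-corrected inhibition of the luciferase reporter signal at the single screening dose is 50% or more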
HSP90 inh – blocks HSP90-mediated luciferase refolding in reticulocyte lysate; Rabbit reticulocyte lysate, luciferase refolding luminescence, 3 h; inhibition, % at 5.6 µM; 290,000 tested, 0.91% active;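 active = inhibition above the screen-wide mean plus 3 SD, computed separately per campaign, cut at about 16% in these data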;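 also: 0% = DMSO wells and 100% = 60 µM geldanamycin wells; inhibitors lower the luminescence because luciferase stays unfolded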
* marks the source's active call; other numbers are inactive results; ? = inconclusive; / = no result shown.

SMILES	aDG glyco up	EBV LMP1 NFkB	TWEAK-Fn14 inh	LGR2 inh	TROY NFkB inh	HSP90 inh
Oc1ccc(Nc2ccnc3cc(Cl)ccc23)cc1	0	12	-34	-36	-20	3
O=C(C[C@@H]1CC[C@H]2[C@@H](COC[C@@H](O)CN2Cc2ccccc2F)O1)NC1CCC1	/	/	/	8	/	/
COc1ccc(/C=C2\SC(=S)N(CCCC(=O)NNC(=O)c3ccccc3O)C2=O)cc1	3	31	42	8	13	-2
COc1ccc(N=C(NN)c2ccc3ccccc3n2)cc1	0	35	101*	/	91*	16
O=C(CSc1nnc2c(n1)[nH]c1ccccc12)N1CCCCC1	0	-2	65*	-2	12	11
COc1ccccc1CNC(=O)/C=C/C(=O)O	0	5	-2	14	17	6
O=C(O)C[C@H]1C[C@@H]2c3cc(NC(=O)C4CCC4)ccc3O[C@@H]2[C@H](CO)O1	/	/	/	25	/	/
COc1ccc2nc(Nc3nc(CSc4nc5ccccc5[nH]4)cc(=O)[nH]3)nc(C)c2c1	0	-25	91*	87*	58*	3
C[C@H]1CN([C@@H](C)CO)C(=O)c2cc(NC(=O)Cc3cn(C)c4ccccc34)ccc2O[C@H]1CN(C)S(=O)(=O)c1ccc(F)cc1	/	/	/	16	/	/
Cc1ccc(S(=O)(=O)Nc2ccc3c(c2)CC(=O)N([C@@H](C)CO)C[C@H](C)[C@H](CN(C)S(=O)(=O)c2ccccc2)O3)cc1	/	/	/	-1	/	/
O=C(NCCc1c[nH]c2ccccc12)C1CCC(Cn2c(=S)[nH]c3ccccc3c2=O)CC1 (stereo not drawn)	1	2	62*	/	29	2
O=C(Nc1ccccc1Cl)NC1(C(=O)NCCCN2CCOCC2)CCCCC1	0	-2	-7	/	6	5
CCOC(=O)C(CCCOc1ccccc1)C(=O)OCC	0	5	63*	/	/	-3
C=CCN=C1NN=C(c2cc(C)n(CCOC)c2C)CS1	0	45*	41	?	14	5
CCOC(=O)c1cccc(N2C(=O)C3C(C2=O)C2C=CC3C23CC3)c1 (stereo not drawn)	0	11	89*	-13	/	0
CCCC(=O)Nc1ccc2c(c1)C(=O)N(C)C[C@H](OC)[C@@H](C)CN(C(=O)C1CCCC1)[C@H](C)CO2	/	/	/	7	/	/
COCC(=O)N1CC[C@H]2[C@@H]1c1cc(-c3ccc(OC)cc3)ccc1N(C)[C@H]2CO	/	/	/	12	/	/
Cc1cccc(C(=O)N2CCCCCC2)c1	0	-9	20	5	0	3
CC(C)Nc1nnc(SCC(=O)Nc2ccc3c(c2)C(=O)c2ccccc2C3=O)s1	-1	-21	59*	-9	24	-3
C[C@H](CO)N1C[C@H](C)[C@H](CN(C)S(=O)(=O)c2cn(C)cn2)Oc2ccc(NS(=O)(=O)c3ccc(F)cc3)cc2CC1=O	/	/	/	13	/	/
C[C@H]1CN([C@@H](C)CO)C(=O)Cc2cc(NC(=O)Cc3ccccc3)ccc2O[C@@H]1CN(C)Cc1ccc(-c2ccccc2)cc1	/	/	/	8	/	/
COc1ccc(NC(=O)Nc2ccc3c(c2)CC(=O)N([C@H](C)CO)C[C@H](C)[C@@H](CN(C)S(C)(=O)=O)O3)cc1	/	/	/	19	/	/
COc1ccc(C(NC(=O)C(C)C)c2ccc3cccnc3c2O)cc1 (stereo not drawn)	-1	24	22	11	4	12
Cc1cc(N/N=C\c2ccccc2)nc(-c2ccccc2O)n1	0	-22	46	-26	-16	-1
CCCc1sc(N/N=C/c2ccccn2)nc1-c1ccc(Br)cc1	2	59*	13	-16	-19	3
SMILES	aDG glyco up	EBV LMP1 NFkB	TWEAK-Fn14 inh	LGR2 inh	TROY NFkB inh	HSP90 inh
C(=Cc1c[nH]c2ccccc12)c1nccc2ccccc12	2	-31	89*	94*	65*	/
CC1(C(=O)Nc2ccc3c(c2)OCCO3)CCN1C(=O)C1(c2ccc(Cl)cc2)CC1 (stereo not drawn)	0	/	59*	0	26	/
C[C@@H]1CCCCO[C@@H](CN(C)Cc2ccc(C(F)(F)F)cc2)[C@H](C)CN([C@H](C)CO)C(=O)c2cc(NC(=O)Nc3ccc(F)cc3)ccc2O1	/	/	/	-25	/	/
O=C(c1ccccn1)N1C[C@H]2[C@@H](c3ccccc31)[C@@H](CO)N2C(=O)C1CCCC1	/	/	/	0	/	/
COc1ccc(CN(C)C[C@H]2Oc3c(NC(=O)Nc4ccc(F)cc4)cccc3C(=O)N([C@H](C)CO)C[C@@H]2C)cc1	/	/	/	-21	/	/
CC(C)(C)c1ccc(-c2noc(CCC(N)=O)n2)cc1	0	54*	11	15	46	2
CN(c1ccccc1)c1ccc(/C=C(/CCC(=O)O)c2nc3ccccc3s2)cc1[N+](=O)[O-]	0	5	42	18	57*	/
C[C@@H]1CCCCO[C@H](CN(C)C(=O)Nc2ccc(F)cc2)[C@@H](C)CN([C@H](C)CO)C(=O)c2cc(NC(=O)NC3CCCCC3)ccc2O1	/	/	/	6	/	/
Cc1nnc(N2CCCC(C(=O)NCc3ccc(OC(C)C)cc3)C2)c2nn(-c3ccccc3)c(C)c12 (stereo not drawn)	2	14	32	4	26	-2
Cc1ccc(S(=O)(=O)N2CCN(C(=O)CSc3nnnn3C)C2)cc1	0	62*	-5	-5	16	-1
O=C(c1c[nH]c2ccccc12)C(O)C(c1ccccc1)N1CCOCC1 (stereo not drawn)	0	2	-8	/	-9	-3
CC(=C\c1ccccc1)/C=C1/SC(=S)N(CCC(=O)O)C1=O	0	0	55*	-11	9	5
O=C(CSc1nc2ccc([N+](=O)[O-])cc2[nH]1)NC1CCCCC1	0	2	20	4	6	1
Clc1nc(Nc2ccc(N3CCOCC3)cc2)c2ccccc2n1	0	15	14	23	1	4
Cn1nnnc1N=N/C(=N/Nc1ccccc1)c1ccccc1	-1	60*	-10	-14	-46	-5
O=C(CC1CC1)N1CC2(C1)[C@@H](c1ccccc1)[C@H](CO)N2CC1CCOCC1	/	/	/	10	/	/
C[C@H]1CN([C@@H](C)CO)C(=O)c2cc(NC(=O)Nc3ccccc3)ccc2O[C@@H]1CN(C)C(=O)Nc1ccc2c(c1)OCO2	/	/	/	0	/	/
COc1ccc(OC)c(-c2cc(C3CCN(c4cc(Cl)nc(N)n4)CC3)[nH]n2)c1	4	-10	67*	/	53*	1
O=C(CO/N=C/c1ccccc1)N1c2ccccc2Oc2ccccc21	0	3	13	/	-5	16*
Cc1ccc(/C=N/NC(=O)Cn2nnc(N)n2)o1	0	-2	87*	6	-1	-1
CC(=O)c1ccc(-c2nc3c4ccccc4ccn3c2C(C)=O)o1	0	77*	-32	/	30	0
CN(Cc1cc(Cl)cc(Cl)c1)CC(C(=O)c1ccccc1)c1ccccc1 (stereo not drawn)	1	-8	15	?	-12	/
C=CCn1c(C)cc(C2=NNC(=NC(C)(C)C)SC2)c1C	0	57*	83*	0	28	5
COc1cccc(N/C=C/C(=O)c2ccc(Br)cc2)c1	0	-31	31	/	-46	-2
CCC(=O)NC(c1ccc(C)cc1)c1ccc2cccnc2c1O (stereo not drawn)	0	?	21	34	22	3
